SKKanGAS inh = SKKanGAS growth inhibition; AID 1662; inhibition, % at 7.5 µM; hit rate 1.3% among 300,000; S. pyogenes SKKanGAS, kanamycin growth, BacTiter-Glo, 6 h;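 active = mean replicate score, as percent of positive control median, at least 50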;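 also: strain carries kanamycin resistance gene driven by streptokinase promoter and grows in 40 µg/ml kanamycin; loss of luminescence reflects streptokinase promoter inhibition or plain growth inhibition; 0% = median of DMSO wells and 100% = positive control at its reference dose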
PP1 inh = PP1-alpha (human) inhibition in PP5 counter-screen; inhibition, % at 6.7 µM; hit rate 0.9% among 320,000; P62136; AID 2235; purified PP1alpha, OMFP fluorescence;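 active = inhibition above the mean inhibition of all tested compounds plus 3 SD, computed separately for each screening campaign, cut at about 15% in these data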
Beta apoptosis = blocks beta cell apoptosis. INS-1E cytokine-induced death, ATP luminescence, 48 h; percent of positive-control rescue, neutral wells zero. protection from apoptosis, % (no concentration beside the values). hit rate 0.8% among 300,000;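 active = Every replicate reaches about 75%, or at least half do and their mean reaches it too, limit read from the data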;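 also: 0% = cytokine-treated negative control wells and 100% = positive control rescue; higher means more ATP so stronger rescue from cytokine killing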
PP5 primary = inhibitors of human protein phosphatase 5 (PP5) | P53041 | purified PP5c, OMFP substrate fluorescence | inhibition, % at 6.7 µM | hit rate 0.18% among 320,000 | AID 1987;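 active = inhibition above the campaign's mean inhibition across all tested compounds plus 3 SD, cut at about 9.5% in these data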;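 also: 0% = DMSO only and 100% = 100 µM cantharidin control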
Target sequence (P53041 whole entry, looked up): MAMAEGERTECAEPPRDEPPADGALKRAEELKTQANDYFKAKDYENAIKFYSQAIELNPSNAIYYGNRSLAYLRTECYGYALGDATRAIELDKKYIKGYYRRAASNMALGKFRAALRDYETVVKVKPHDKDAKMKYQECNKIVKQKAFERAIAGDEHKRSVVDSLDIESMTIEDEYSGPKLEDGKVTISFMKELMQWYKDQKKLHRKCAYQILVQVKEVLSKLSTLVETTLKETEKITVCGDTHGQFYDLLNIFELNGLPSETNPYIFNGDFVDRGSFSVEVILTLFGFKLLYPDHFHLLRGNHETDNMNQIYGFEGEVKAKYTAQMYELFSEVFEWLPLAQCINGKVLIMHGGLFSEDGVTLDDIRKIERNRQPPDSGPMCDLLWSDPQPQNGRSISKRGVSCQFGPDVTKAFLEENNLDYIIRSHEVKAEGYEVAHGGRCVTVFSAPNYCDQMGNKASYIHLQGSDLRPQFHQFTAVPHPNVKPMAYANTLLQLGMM
CSC inhib = cancer stem cell inhibition; inhibition, % at 7.5 µM; hit rate 1.1% among 300,000; cancer stem cell-like cells viability, luminescence; in the data active = inhibition above about 75%; tested in HMLE shEcad cells
Starred values were filed as active, the others as inactive; . = no result shown. Only some compounds are listed: those with a hit (about 3.1% of all), similar ones and a draw of the others.

SMILES	SKKanGAS inh	PP1 inh	Beta apoptosis	PP5 primary	CSC inhib
CCC(=Nc1ccccc1N)c1c(O)[nH]c(=O)[nH]c1=O	-2	8	-3	3	-5
CCCCCc1cc(O)c2c3c(c(=O)oc2c1)CN(C)CC3	8	-1	10	2	84*
COC12C(COC(N)=O)C3=C(C(=O)C(C)=C(N)C3=O)N1CC1C2N1C (centres undefined)	111*	-9	-3	-2	-3
O=C(Nc1ccccc1)c1c(O)[nH]c(=S)[nH]c1=O	10	16*	5	-6	17
CCOP(=O)(OCC)/C(C#N)=C/c1ccoc1	1	.	0	.	-4
Cc1ccc(C(C)C)c(OCC#CCN2CCCC2)c1	15	-2	-1	4	-13
CC1CCCN(c2ccc(C(=O)N3CCC4(CC3)OCCO4)cc2[N+](=O)[O-])C1 (centres undefined)	-4	-1	-27	2	116*
CCCc1nc2ccc(Br)cc2c(=O)n1-c1ccc([N+](=O)[O-])c(C(F)(F)F)c1	22	4	99*	3	127*
Clc1ccccc1CN1CCN(c2ccccc2)CC1	-3	0	.	-1	.
Cc1ccc(-n2c(O)c(/C=C/C=Nc3ccccc3)c(=O)[nH]c2=O)cc1	1	-3	.	-3	.
Cc1sc2ncnc(N3CCC(C(=O)Nc4ccc(C#N)c(Cl)c4)CC3)c2c1C	57*	6	-2	1	-6
Nc1ccc(N2CCN(Cc3ccccc3Cl)CC2)c(Cl)c1	10	5	1	5	79*
O=c1nc(/C=C/c2ccc(Cl)cc2Cl)cc(C(F)(F)F)[nH]1	0	.	6	.	108*
C#C[C@@]1(O)CCC2C3CCC4=C/C(=N/OCC(=O)NC(CCC(N)=O)C(=O)O)CC[C@]4(C)C3CC[C@@]21C (some centres undefined)	3	-1	-6	2	-5
CN1CCN(c2ccc([N+](=O)[O-])c(NCc3ccco3)c2)CC1	-2	0	3	-2	93*
COc1ccc2c3c1OC1C(O)C=CC4C(C2)[N+](C)(C)CCC341 (centres undefined)	0	0	-5	2	-13
COC(=O)C1=C(c2cccc(OCc3ccccc3)c2)C[C@@H]2CC[C@H]1N2C(=O)NCc1ccc(N(C)C)cc1	.	9	0	4	64
O=C(N/N=C/c1c(O)n(CCc2ccc(F)cc2)c(=O)[nH]c1=O)c1ccccc1	44	-3	-4	-1	-3
O=C1N[C@@H](Cc2ccccc2)C(=O)N2[C@H]1C[C@H]1c3ccccc3N(OOSc3ccccc3)[C@H]12	5	-3	-1	1	4
C[CH2][Hg][S]c1ccccc1C(=O)O	.	-3	114*	3	104*
CC(C)Sc1nnc(OC(=O)N(C)C)n1-c1ccccc1	-4	-10	-4	2	0
Cn1cc(C(O)CN2CCCCC2)c2ccccc21 (centres undefined)	4	0	-2	2	-7
CCC1C=CC=CC[C@H](C)[C@@H](O)[C@](C)(O)C(=O)[C@@H](C)[C@H](O)[C@@H](C)C(=O)[C@H](C)[C@@H](O)[C@H](C)C=CC(=O)OC2[C@@H](C)C(CC1)OC1(CC[C@@H](C)C(C[C@H](C)O)O1)[C@@H]2C (some centres undefined)	.	2	104*	8	99*
CCCCCCC(=O)N/N=C/c1c(O)n(C2CC2)c(=S)[nH]c1=O	-2	4	-8	0	1
O=C(N/N=C/c1c(O)n(Cc2ccccc2)c(=O)[nH]c1=O)c1ccccc1O	84*	8	-6	3	46
SMILES	SKKanGAS inh	PP1 inh	Beta apoptosis	PP5 primary	CSC inhib
COc1cc(/C=C/[N+](=O)[O-])ccc1O	3	-1	-9	1	1
CCN(CC)c1ccc(N=Cc2c(O)n(-c3ccccc3C)c(=O)[nH]c2=O)cc1	2	2	-2	3	-2
COC(=O)C1=C(c2ccc(-c3ccccc3)c(F)c2)C[C@@H]2CC[C@H]1N2C(=O)NCCNC(C)=O	.	0	-1	0	-9
COc1cccc(N(C(C)=O)C2=NCCCS2)c1	-2	-1	-8	2	-12
CC(C)c1ccc(NC(=O)CSc2nnc(OC(=O)N(C)C)n2C2CC2)cc1	4	1	-3	2	-10
Cn1ncc(Cl)c1C(=O)N1CCC2(CC1)OCCO2	51*	-2	.	2	-6
O=C(c1ccc(N2CCCCC2)c([N+](=O)[O-])c1)N1CCC2(CC1)OCCO2	1	2	-6	1	16
c1ccc2c(CNC3CCCCC3)c[nH]c2c1	-4	0	115*	-1	2
CC(C)n1c(O)c(C=NCc2ccccc2)c(=O)[nH]c1=S	-4	-5	-3	3	-2
COC(=O)c1nc(-c2ccc3c(n2)C(=O)C(N)=C(OC)C3=O)c(N)c(-c2ccc(OC)c(OC)c2O)c1C	34	4	111*	8	113*
CCOC(=O)C(C)Oc1cc(C)cc2oc(=O)c3c(c12)CCCC3 (centres undefined)	4	0	.	5	.
c1ccc2c(CN3CCCCCCC3)c[nH]c2c1	-3	-2	104*	0	7
Cc1ccc(N/N=C/c2c(O)n(-c3ccccc3)c(=O)[nH]c2=O)cc1	-8	-2	-14	0	96*
CC(C)[C@H]1C(=O)O[C@H](C(C)C)C(=O)N(C)[C@@H](C(C)C)C(=O)O[C@H](C(C)C)C(=O)N(C)[C@@H](C(C)C)C(=O)O[C@H](C(C)C)C(=O)N1C	1	-5	109*	-1	-7
Cc1cnc(NC(=O)CN2CCCCC2)s1	4	3	-3	2	-3
COc1cc2nc(CN3CC=C(c4ccccc4)CC3)[nH]c(=O)c2cc1OC	-1	2	1	1	90*
COC(=O)C1=C(c2ccccc2)C[C@@H]2CC[C@H]1N2C(=O)N1CCCC1	2	0	-1	1	4
O=C1CN=C(c2ccccc2)c2c(sc3c2CCCC3)N1	2	0	9	3	18
CCCCCCC(=O)N/N=C/c1c(O)n(C(C)CC)c(=S)[nH]c1=O (centres undefined)	90*	7	7	1	16
CCCCCCC(=O)N/N=C/c1c(O)n(CCc2ccccc2)c(=O)[nH]c1=O	86*	-2	18	3	10
Cc1ccc(/C=C2/Sc3ccc(C(=O)N4CCC5(CC4)OCCO5)cc3NC2=O)cc1	53*	1	-5	-1	4
COc1cc(/C=C(/C)[N+](=O)[O-])ccc1OCc1ccccc1Cl	.	6	92*	1	78*
COc1cc(OC)c([C@H]2C=C(C)[C@H]3C[C@@H]2C3(C)C)c(OC)c1	97*	-1	5	2	38
O=C(N/N=C/c1c(O)n(CCc2ccccc2)c(=O)[nH]c1=O)c1ccccc1O	103*	5	-2	1	-2
CC1(C)CN=C(Nc2nc3ccccc3s2)S1	61*	1	-2	4	4
COc1ccc(OC)c(-n2c(O)c(C=NCCN3CCNCC3)c(=O)[nH]c2=S)c1	4	-1	-2	0	-7
COc1ccc(CN2C(=O)NC(=O)/C(=C\c3ccco3)C2=O)cc1	-7	-3	-6	-1	3

Screening data as filed in PubChem.
